The values that follow come from PubChem BioAssay (NCI).

Holding throughout (test): NCI-60 one-dose screen, 48 h (100 = growth as untreated, 0 = no growth, -100 = all killed)
The test system of one assay is HCT-15 colon. The following applies: 10 µM.
The test system of another assay is HT29 colon. The following applies: 10 µM.
Another assay concerns SNB-75 CNS. The settings on record: 10 µM.
A further assay deals with SNB-19 CNS. The following applies: 10 µM.
The next assay has as its system PC-3 prostate. The settings on record: 10 µM.
Another assay relates to SK-MEL-5 melanoma. The following applies: 10 µM.
For a further assay, the system named is UACC-62 melanoma. The settings on record: 10 µM unless noted.
Another assay has as its system LOX IMVI melanoma. The settings on record: 10 µM.
The next assay has as its system SN12C renal. The following applies: 10 µM.
The test system of the next assay is UO-31 renal. The settings on record: 10 µM.
For a further assay, the system named is TK-10 renal. The following applies: 10 µM unless noted.
Another assay deals with ACHN renal. The settings on record: 10 µM.
The test system of another assay is CAKI-1 renal. The following applies: 10 µM.
Another assay has as its system A498 renal. The settings on record: 10 µM.
Another assay deals with MOLT-4 leukemia. The following applies: 10 µM.
Another assay concerns U251 CNS. The following applies: 10 µM.
Another assay has as its system SK-MEL-28 melanoma. The following applies: 10 µM.
Another assay concerns SK-MEL-2 melanoma. The following applies: 10 µM.
Another assay has as its system EKVX NSCLC. The following applies: 10 µM.
For another assay, the system named is CCRF-CEM leukemia. The following applies: 10 µM.

The panel holds about 83,000 compounds, 20% with a hit somewhere; the sample as a whole holds those more often.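 For each line, cells grew in 96-well plates with the test compound present at a single concentration for 48 hours.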 Unmarked numbers belong to inactive results. The source made the active and inactive calls. How the source made its calls: active means growth percent below 10; inactive means the rest.

As for `N#CC(=Nc1cccc(F)c1)C1=C(O)c2ccccc2C1=O`, the growth with HCT-15 colon is 76%; with HT29 colon, 105%; in the assay on SNB-75 CNS, 54.3%; in the assay on SNB-19 CNS it was 90.4%; with PC-3 prostate, 83%; in the assay on SK-MEL-5 melanoma, 90.7%. Also, the growth in the assay on UACC-62 melanoma was 82.8%; in the assay on LOX IMVI melanoma, 91.1%; in the assay on SN12C renal, 82.8%; in the assay with UO-31 renal, 78.6%; in the assay with TK-10 renal it was 110%; in the assay with ACHN renal, 87.1%. Also, the growth is 47% with CAKI-1 renal, 79.4% with A498 renal and 96.5% in the assay with MOLT-4 leukemia.
As for `O=C(Cc1nc2ccc([N+](=O)[O-])cc2nc1CC(=O)c1ccccc1)c1ccccc1`, the growth is 35.2% in the assay with HCT-15 colon; 75.3% in the assay on HT29 colon; 65.2% in the assay with SNB-75 CNS; 49.2% in the assay with U251 CNS; 59.4% in the assay with PC-3 prostate; 55% in the assay with SK-MEL-5 melanoma. The growth in the assay on UACC-62 melanoma is 53.2%; in the assay on LOX IMVI melanoma, 3.86% (active); with SK-MEL-28 melanoma it was 64.7%; in the assay with SK-MEL-2 melanoma it was 103%; with EKVX NSCLC, 55.8%; in the assay with SN12C renal, 75%. Also, the growth in the assay on TK-10 renal is 104%; in the assay with ACHN renal, 57%; with CAKI-1 renal, 62.9%; with A498 renal it was 132%; with CCRF-CEM leukemia, 40.5%; in the assay on MOLT-4 leukemia, 54.2%.
In the case of `O=C(Nc1ccccc1)OCCc1ccccc1`, the growth is 96.9% in the assay on HCT-15 colon; 95% in the assay with HT29 colon; 80.3% with SNB-75 CNS; 101% in the assay on SNB-19 CNS; 91% in the assay with PC-3 prostate; 99.3% in the assay with SK-MEL-5 melanoma. Moreover, the growth is 104% in the assay with UACC-62 melanoma; 107% with LOX IMVI melanoma; 100% in the assay on SK-MEL-28 melanoma; 95.3% in the assay on SN12C renal; 103% in the assay on UO-31 renal; 95.2% in the assay on TK-10 renal. Also, the results for the growth in the assay with ACHN renal, in the assay with CAKI-1 renal and with MOLT-4 leukemia were 104%, 88.5% and 101%, respectively.
Take `Cc1cc2nc(CC(=O)c3ccccc3)c(=O)[nH]c2cc1C`: the growth in the assay with HCT-15 colon is 87.7%; in the assay on HT29 colon it was 97.5%; in the assay with SNB-75 CNS it was 117%; in the assay on U251 CNS it was 95.4%; with PC-3 prostate it was 88.4%; in the assay with SK-MEL-5 melanoma it was 96.1%. Also, the growth in the assay on UACC-62 melanoma was 74.9%; in the assay with LOX IMVI melanoma, 96.2%; in the assay with SK-MEL-28 melanoma, 109%; in the assay with SK-MEL-2 melanoma, 102%; with EKVX NSCLC, 55.5%; in the assay with SN12C renal it was 93.8%. For the same compound, the growth with TK-10 renal is 149%; with ACHN renal, 93.8%; in the assay with CAKI-1 renal, 76.2%; in the assay on A498 renal it was 127%; with CCRF-CEM leukemia it was 88.5%; with MOLT-4 leukemia it was 89%.
With `COc1ccccc1C1OC2=Nc3cc(C)c(C)cc3NC2C1=O` (stereo not drawn), the growth in the assay with HCT-15 colon was 80.8%; in the assay on HT29 colon, 93.1%; in the assay with SNB-75 CNS it was -13.2% (active); with U251 CNS, 53%; with PC-3 prostate it was 82.5%; in the assay on SK-MEL-5 melanoma, 78.3%. The growth was 76.2% in the assay on UACC-62 melanoma; 72.3% in the assay with LOX IMVI melanoma; 106% in the assay on SK-MEL-28 melanoma; 105% in the assay on SK-MEL-2 melanoma; 83.9% with EKVX NSCLC; 81.2% with SN12C renal. Also, the growth was 55.1% in the assay with TK-10 renal; 16.5% in the assay on ACHN renal; 60.3% in the assay with CAKI-1 renal; 86.8% in the assay on CCRF-CEM leukemia; 97.8% in the assay with MOLT-4 leukemia.
In the case of `c1csc(-c2cc(-c3cc(-c4cccs4)[nH]n3)n[nH]2)c1`, the growth in the assay on HCT-15 colon was 98.9%; in the assay on HT29 colon it was 106%; with SNB-75 CNS, 128%; with U251 CNS it was 106%; in the assay on PC-3 prostate it was 87.3%; with SK-MEL-5 melanoma, 99.2%. For the same compound, the growth is 84.4% in the assay on UACC-62 melanoma; 87.2% in the assay on LOX IMVI melanoma; 105% in the assay with SK-MEL-28 melanoma; 132% with SK-MEL-2 melanoma; 64.8% in the assay with EKVX NSCLC; 97.4% in the assay on SN12C renal. The growth in the assay with TK-10 renal was 162%; in the assay on ACHN renal, 92.7%; in the assay with CAKI-1 renal, 79.6%; in the assay on A498 renal, 139%; with CCRF-CEM leukemia, 66.1%; with MOLT-4 leukemia it was 97.7%.
As for `CC(C)NC(=O)OCc1c(COC(=O)NC(C)C)c(-c2ccc(Cl)c(Cl)c2)n2c1SCC2`, the growth in the assay with HCT-15 colon was 47.6%; with HT29 colon it was 62.1%; in the assay with SNB-75 CNS, 27.8%; in the assay with U251 CNS, 43.3%; in the assay with PC-3 prostate it was 61.3%; in the assay with SK-MEL-5 melanoma it was 67.7%. The growth in the assay with UACC-62 melanoma was -19.3% (active); in the assay with LOX IMVI melanoma it was 19.1%; with SK-MEL-28 melanoma it was 92.8%; in the assay with SK-MEL-2 melanoma it was 37.8%; in the assay on EKVX NSCLC it was 62.4%; in the assay with SN12C renal it was 36.4%. In addition, the growth is 6.38% (active) in the assay on TK-10 renal; 18.1% in the assay on ACHN renal; -11.5% (active) with CAKI-1 renal; 24.9% in the assay with CCRF-CEM leukemia; 17.1% in the assay with MOLT-4 leukemia.
`Cc1ccc(/C=C2\SC(=S)N(c3ccc(F)cc3)C2=O)o1`: the growth with HCT-15 colon is 88.1%; in the assay with HT29 colon, 70.6%; in the assay with SNB-75 CNS, 24.7%; in the assay with U251 CNS, 61%; in the assay on PC-3 prostate, 96.1%; in the assay with SK-MEL-5 melanoma it was 88.2%. Further, the growth in the assay on UACC-62 melanoma is 85.2%; in the assay with LOX IMVI melanoma it was 68.8%; in the assay with SK-MEL-28 melanoma, 100%; with SK-MEL-2 melanoma, 96.3%; with EKVX NSCLC, 82.4%; in the assay on SN12C renal, 87%. Further, the growth in the assay on TK-10 renal was 102%; with ACHN renal, 48.6%; in the assay on CAKI-1 renal it was 54.9%; in the assay with A498 renal it was 112%; in the assay on CCRF-CEM leukemia, 89.2%; in the assay on MOLT-4 leukemia, 79.1%.
`CCS(=O)(=O)CCCl`: the growth in the assay on HCT-15 colon is 91.8%; with HT29 colon it was 110%; in the assay on SNB-75 CNS, 123%; with U251 CNS, 102%; in the assay with SK-MEL-5 melanoma, 94.3%; with UACC-62 melanoma it was 85.1%. In addition, the growth was 81.7% with LOX IMVI melanoma; 106% in the assay on SK-MEL-28 melanoma; 102% in the assay on SK-MEL-2 melanoma; 89.6% in the assay with EKVX NSCLC; 97.8% in the assay with SN12C renal; 96.5% with TK-10 renal. Besides, the growth was 97.3% in the assay on ACHN renal; 101% in the assay on CAKI-1 renal; 129% in the assay on A498 renal; 63.6% with CCRF-CEM leukemia; 89.5% in the assay with MOLT-4 leukemia.
